# High-throughput results as filed in PubChem.
# An excerpt weighted towards active compounds, which were near 5.4% of everything screened.
# VACV mCherry inh: vaccinia inhibition (mCherry reporter) | Vaccinia virus mCherry reporter infection, fluorescence | Potency, µM (highest dose often 36.5 µM), without a hit: at the highest dose activity change, negative = inhibition, actives largely listed as inhibitors | hit rate 0.63% among 310,000 | AID 720579; calls by dose curve; tested in A549 cells; further: nearly all actives have a fitted effect of over 35% in size
# Sm TGR block: inhibitors of Schistosoma mansoni thioredoxin glutathione reductase. purified TGR, DTNB reduction, TNB absorbance 405 nm. AID 485364. Potency, µM (highest dose often 114 µM), inactives show top-dose activity change, negative = inhibition, hits mostly inhibitors. hit rate 3% among 360,000. Q962Y6; active means well fitted inhibition curve with a large enough effect; inconclusive means small, poorly fitted or top-dose-only effect; inactive means no such curve, though single readings can be large or run the other way; further: nearly all actives have a fitted effect of over 60% in size
#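 TGR 20 nM + NADPH 100 uM (dispensed conc.), cpd preinc 15 min RT; start with NADPH (500 uM addition) then DTNB (15 mM addition). Kinetic TNB absorbance, 405 nm filter. Four-parameter Hill fit across titration.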
# FMDV inh: antivirals against foot and mouth disease virus. FMDV antiviral cell-based qHTS. Potency, µM (top dose mostly 57.9 µM), inactives show top-dose activity change, negative = inhibition, actives largely listed as inhibitors. hit rate 1.2% among 410,000. AID 1159524; calls by dose curve; tested in HEK293T cells; further: read-out not given here; nearly all actives have a fitted effect of over 45% in size
# LASV entry inh: blocks Lassa virus binding to or entry into cells | Lassa virus pseudotype entry inhibition, cell reporter | Potency, µM (highest dose often 37.9 µM), inactives show top-dose activity change, negative = inhibition, hits mostly inhibitors | hit rate 1.2% among 300,000 | AID 540256; calls by dose curve; tested in HEK293 cells; further: nearly all actives have a fitted effect of over 50% in size
# MARV entry inh: Marburg virus entry inhibition; Potency, µM (top dose mostly 37.8 µM), without a hit: at the highest dose activity change, negative = inhibition, actives largely listed as inhibitors; AID 540276; hit rate 1.8% among 300,000; Marburg virus pseudotyped entry inhibition, cell reporter; calls by dose curve; tested in HEK293 cells
# Vaccinia Venus: vaccinia inhibition (Venus reporter) | hit rate 0.46% among 330,000 | Vaccinia virus Venus reporter expression, fluorescence | Potency, µM (doses to about 36.5 µM), inactives show at the highest dose activity change, negative = inhibition, usual class: inhibitors; calls by dose curve; tested in A549 cells; further: nearly all actives have a fitted effect of over 30% in size
# Active calls of the source: *; i = inactive; u = inconclusive; x = no result given; [ ] = dose if it differs, or a comment. On the % scale 0 is the no-effect control and ±100 the full control effect; potency means the concentration at half of the fitted maximal effect.
SMILES,VACV mCherry inh,Sm TGR block,FMDV inh,LASV entry inh,MARV entry inh,Vaccinia Venus
CN1CCN(C(=O)/C=C/c2cn(-c3ccccc3)nc2-c2ccc3c(c2)OCCO3)CC1,u,-1%,24%,u,21µM*,u
COCCn1c(=O)c(-c2ccc(OC)cc2)nc2cnc(N3CCNCC3)nc21,x,x,12%,x,x,x
COc1ccc(C(C)=O)cc1COC(=O)c1ccc(S(=O)(=O)N(C)C)cc1,x,2.5µM*,-16%,x,x,x
COc1ccc2c(c1)Sc1ccccc1N2CCN(C)C,x,-5%,-12%,u,11µM*,u
c1ccc(C2NCCc3c2[nH]c2ccccc32)cc1 (configuration not stated),x,x,x,x,23%[14.2 µM],x
COc1ccc(/C=C/C(=O)Nc2cccc(F)c2)cc1S(=O)(=O)N1CCOCC1,-27%,2%,35µM*,5.6µM*,u,u
Cc1ccc2cc(/C=C/C(=O)c3ccco3)c(Cl)nc2c1,7%,8.9µM*,-13%,-5%,4%[46.1 µM],-7%
CC(=O)Oc1ccccc1C(=O)C=Cc1cccc([N+](=O)[O-])c1,14µM*,x,28µM*,u,u,u
Cc1coc(=N)n1CC(=O)c1ccc(Cl)cc1,-4%,40µM*,16%,11%,u,11%
CCCCCCC[n+]1c(/C=C/c2ccc(N(C)C)cc2)sc2ccccc21,u,x,x,x,x,29%
O=C(Nc1ccc(C(=O)Nc2ccc(C(=O)Nc3ccc(S(=O)(=O)O)c4cc(S(=O)(=O)O)cc(S(=O)(=O)O)c34)cc2)cc1)Nc1ccc(C(=O)Nc2ccc(C(=O)Nc3ccc(S(=O)(=O)O)c4cc(S(=O)(=O)O)cc(S(=O)(=O)O)c34)cc2)cc1,-4%,x,-7%,x,x,-10%
CC(=NNC(=S)N1CC2CCC(CC2)C1)c1nccs1,u,x,-11%,u,u,u
Cc1ccc(Cc2cc(-c3ccc(C)cc3)n[nH]c2=O)cc1,i[7.34 µM],14%,10%,u,u,-16%[7.34 µM]
CSc1ccccc1C(=O)N1CCN(c2cccc(Cl)c2)CC1,u,10%,-18%,5.6µM*,u,u
CCOc1ccc(/C=C2/SC(=O)NC2=S)cc1,i,45µM*,19%,u,u,-7%
COc1ccc(CN2CCN(C(=O)Cc3ccccc3)CC2)c(OC)c1,i,20%,0%,-3%,-3%,-17%
CN(C[C@H](O)COc1ccc(OC[C@H](O)CN(C)C2CCCCC2)cc1)C1CCCCC1,x,x,x,x,10µM*,x
OC[C@@H]1CN(Cc2ccc(-c3ccccc3)cc2)C[C@H](n2cnc3c(NCc4ccc(F)cc4)ncnc32)O1,-18%,x,28µM*,x,x,u
Cc1cccc(-c2nc(=S)c3c(n2Cc2ccco2)CCCC3)c1,-11%,20µM*,-2%,6%,-25%,2%
CCCn1c(SCc2ccc(Cl)cc2)nc2c1c(=O)[nH]c(=O)n2C,x,-25%,u,16µM*,-16%[46.1 µM],u
CCN1CC=C2C(C#N)=C(N)C(C#N)(C#N)C(CCc3ccccc3)C2C1 (configuration not stated),x,28µM*,-14%,-7%,u,x
c1ccc(-c2noc(-c3ccncc3)n2)nc1,-8%,-10%,x,-12%,u,-5%
Cc1ccc(OCC(=O)Nc2ccc(N3CCN(S(C)(=O)=O)CC3)cc2)cc1C,6%,10%,-14%,2%,-21%[46.1 µM],-5%
CCOC(=O)c1ccc(NC(=S)N(CCCN2CCN(CC)CC2)Cc2cccs2)cc1,-4%,3%,46%,10µM*,10µM*,-29%
COc1cccc(CNc2ncnc3c2nnn3C)c1,i,4%,0%,18%[46.1 µM],x,-17%
SMILES,VACV mCherry inh,Sm TGR block,FMDV inh,LASV entry inh,MARV entry inh,Vaccinia Venus
CCC(C)c1ccc(-c2cc(C(=O)OCC(=O)Nc3cc(C)on3)c3ccccc3n2)cc1 (configuration not stated),-7%,-8%,6%,1.6µM*,u,-5%
CCC(C)(C)n1nnnc1C(c1cc2cc(C)ccc2[nH]c1=O)N1CCCC1 (configuration not stated),i,20µM*,-4%,15%[14.3 µM],u,-3%
N#Cc1ccsc1NC(=O)CCN1CCN(C(c2ccccc2)c2ccccc2)CC1,-23%,7%,-20%,u,10µM*,-15%
COc1ccc(-c2cc(C(F)(F)F)c(C#N)c(=O)[nH]2)cc1,-5%,-34%,-8%,-22%[46.1 µM],10%[46.1 µM],-6%
COc1cc2ccccc2cc1C(=O)Nc1ccc2oc(-c3ccccc3)nc2c1,-22%,7%,-3%,-10%[46.1 µM],x,-5%
CC1=CC2=NC(=O)/C(=C\c3cccn3CCOc3cccc(C)c3)C(=N)N2O1,i,1%,54%,u,3%,-15%
Cc1occc1C(=O)NCc1ccc2c(c1)OCO2,x,-15%,15%,-1%,-6%,-13%
O=C(Nc1cccc(Br)c1)c1ccc(Cl)c(S(=O)(=O)N2CCOCC2)c1,u,2%,x,u,u,u
COc1ccc(C2=C(C(C)=O)Sc3nnc(-c4ccc(Cl)cc4)n3N2C(C)=O)cc1OC,u,-22%,-22%,u,x,u
Cc1cccc(-c2nc3cc(NC(=O)c4ccc(OCC(C)C)cc4)ccc3o2)c1,-11%,-4%,-5%,-4%[46.1 µM],x,-7%
COc1ccc(/C=C\C(=O)CC(O)(c2ccccc2)C(F)(F)F)cc1 (configuration not stated),-1%,-12%,20µM*,u,-19%,-14%
COC(=O)c1ccc(COc2ccc(/C=N/Nc3cccc(C(=O)O)c3)cc2)cc1,x,u,-29%,x,x,x
Cc1ccc(-c2nnn(CC(=O)N(Cc3cccs3)C(C(=O)NC(C)(C)C)c3ccco3)n2)o1 (configuration not stated),x,u,6%,-1%,4%,x
O=c1n(CCCN2CCN(C3CCCC(Cl)C3)CC2)nc2ccccn12 (configuration not stated),x,x,x,x,40%,x
CC1=CC(C)(C)n2c(O)c(N=NC(N)=S)c3c(C)ccc1c32,1.3µM*,-10%,-9%,-7%,-3%,u
Cc1ccc2c(c1)C(c1ccccc1)N(C(=O)Cc1ccc(F)cc1)CC(=O)N2 (configuration not stated),-18%,1%,-19%,u,9%[46.1 µM],-11%
COCCn1c(=NC(=O)CCS(=O)(=O)c2ccccc2)sc2cc(F)ccc21,-2%,40µM*,-16%,-10%,-23%,-2%
CCOC(=O)c1[nH]c2ccccc2c1NC(=O)c1cc(OC)cc(OC)c1,-1%,3%,-28%,-10%[46.1 µM],3%[46.1 µM],-4%
CCOC(=O)C12CC1/C(=N\O)c1ccccc1O2 (configuration not stated),-11%,x,6%,x,x,-7%
CCc1ccc(-c2nc(CS(=O)CC(=O)NCc3cccnc3)c(C)o2)cc1 (configuration not stated),x,40µM*,4%,11%,27%,-8%
